Compounds without any hit were thinned out: in the full panel of roughly 79,000, 15% have a hit. Cut-off read from the data, not from the text of the source: active = growth inhibition above about 70%; inactive = the rest.
Key:
[1] = NCI Yeast Anticancer Drug Screen. Data for the rad50 strain (AID 155);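 note: 0% = growth of vehicle-only cultures of the same strain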; settings: S. cerevisiae rad50 strain growth inhibition; at 50.0 µM; stronger effect = higher value
Outline: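 Growth of the mutant yeast was measured after compound exposure and referenced to vehicle-treated cultures.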

[2] = NCI Yeast Anticancer Drug Screen. Data for the mec2-1 strain (AID 157); settings: S. cerevisiae mec2-1 strain, at 50.0 µM, stronger effect = higher value
Outline: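 Cells of the genetically defined mec2-1 yeast strain are incubated with test compound. Inhibition of growth is calculated against vehicle-treated controls.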

[3] = NCI Yeast Anticancer Drug Screen. Data for the sgs1 mgt1 strain (AID 161);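 note: 0% = growth of cultures given vehicle only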; settings: S. cerevisiae sgs1 mgt1 strain, at 50.0 µM, stronger effect = higher value
Outline: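 Test agents were incubated with a DNA-repair-mutant yeast strain. Growth was then read and compared against vehicle-treated controls.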

[4] = NCI Yeast Anticancer Drug Screen. Data for the cln2 rad14 strain (AID 165);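 note: 0% = growth equal to vehicle treated cultures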; settings: S. cerevisiae cln2 rad14 strain, at 50.0 µM, stronger effect = higher value
Outline: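 The screen exposed genetically defined yeast (cln2 rad14) to test compounds and scored growth inhibition relative to vehicle-treated controls.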

[5] = NCI Yeast Anticancer Drug Screen. Data for the bub3 strain (AID 167); settings: S. cerevisiae bub3 mutant strain, at 50.0 µM, stronger effect = higher value
Outline: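 Whole-cell yeast assay. The mutant strain was incubated with compounds, and growth inhibition was determined by comparison with vehicle-treated cells.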

[6] = NCI Yeast Anticancer Drug Screen. Data for the mlh1 rad18 strain (AID 175); settings: S. cerevisiae mlh1 rad18 strain growth inhibition; at 50.0 µM; stronger effect = higher value
Outline: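 Compound-treated yeast growth, normalised to vehicle controls. Strain bears defined DNA repair mutations.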

Measured: growth inhibition

O=C1c2c(nc3ccccc3c2-c2ccccc2)CN1Nc1ccccn1
inactive: [1] -2.5% | [2] -4.1% | [3] 6.8% | [4] 12.8% | [5] -5.7% | [6] -33.9%

Cc1cc(C(=O)c2ccccc2)ccc1[N+](=O)[O-]
inactive: [1] 23.1% | [2] -11% | [3] -7.35% | [4] -0.5% | [5] -0.65% | [6] 7.1%

NC1=NC(=O)N(C2CC(O)C(COP(=O)(O)O)O2)C(I)C1 (stereo not given)
inactive: [1] 31.9% | [2] 0% | [3] 12.9% | [4] -28.6% | [5] -0.6% | [6] 13.2%

O=C(NCCCl)NC(C1CC1)C1CC1
inactive: [1] 13.1% | [2] -2.9% | [3] 6.45% | [4] -58.1% | [5] 13.4% | [6] -3.95%

O=C1C(c2[nH]c3ccc(F)cc3c2O)=Nc2ccc(F)cc21
inactive: [1] 8.7% | [2] 10.9% | [3] 22.9% | [4] 9.4% | [5] 0% | [6] 19.1%

CCOCCOC(=O)/C=C/c1ccccc1
inactive: [1] 17.6% | [2] -9.6% | [3] -4.35% | [4] -46.8% | [5] 8.15% | [6] -3.15%

O=C(/C=C/C(=O)NCc1ccccc1)NCc1ccccc1
inactive: [1] -0.2% | [2] 0.4% | [3] 16.9% | [4] -11.1% | [5] 4.7% | [6] -5.95%

O=c1[nH]c2cc([N+](=O)[O-])ccc2nc1/C(=N/Nc1ccccc1)C(O)c1ccc(Cl)cc1Cl (stereo not given)
inactive: [1] 41% | [2] 3.6% | [3] -11.6% | [4] -20.2% | [5] -7.3% | [6] 34.7%

COc1nc(N)c(C(=O)CCl)c(=O)n1C
inactive: [1] 3.35% | [2] -7.5% | [3] 6.5% | [4] 0.35% | [5] -20.6% | [6] 16.5%

COc1cccc([N+](=O)[O-])c1
inactive: [1] 18.3% | [2] 32.2% | [3] -14.8% | [4] -5.9% | [5] -0.9% | [6] 5.75%

Cc1c([N+](=O)[O-])ccc2c1C(=O)c1ccccc1C2=O
inactive: [1] -41.6% | [2] -0.35% | [3] -39.9% | [4] 2.7% | [5] -5.7% | [6] 39.5%

COc1cc2c3cc1Oc1c(OC)c(OC)cc4c1C(Cc1ccc(O)c(c1)Oc1ccc(cc1)CC3N(C)CC2)CN(C)C4 (stereo not given)
inactive: [1] -17.6% | [2] -37.9% | [3] -3.6% | [4] -17.4% | [5] 3.35% | [6] 25.1%

CCCCCCSc1n[nH]c(=S)s1
inactive: [1] -4.25% | [2] 9.55% | [3] 18.4% | [4] 24.6% | [5] -5.2% | [6] 13.4%

O=C1NC(N2CCCC(CO)C2)=N/C1=C\c1ccc(Cl)cc1 (stereo not given)
inactive: [1] 25.6% | [2] -10.9% | [3] -18.9% | [4] 23.6% | [5] -17.8% | [6] -19.1%

O=C(O)c1ccc(O)c2ccccc12
inactive: [1] -21.9% | [2] -21.2% | [3] -15.4% | [4] -24.7% | [5] -13.1% | [6] -21.9%

CNC(=O)c1n[nH]c(=S)[nH]c1=O
inactive: [1] -7.4% | [2] -4.9% | [3] 0.8% | [4] -52.8% | [5] -6.7% | [6] -7.5%

CSCCC(NCCC#N)C(=O)O (stereo not given)
inactive: [1] -7.05% | [2] 19.4% | [3] 8.45% | [4] -12.9% | [5] -27.9% | [6] 2.85%

N#CC(=Nc1ccccc1N(C(=O)c1ccccc1)C(=O)c1ccccc1)c1ccccc1
inactive: [1] -21.3% | [2] -19.4% | [3] -30.4% | [4] 2.95% | [5] -51.5% | [6] -38.4%

CCCCCCCC/C=C/CCCCCCCC(=O)O
inactive: [1] -25% | [2] -37.2% | [3] -20.6% | [4] -16.8% | [5] -16.2% | [6] -50.9%

NCC(=O)N1CCCCC1
inactive: [1] 7.05% | [2] 9.75% | [3] 4.95% | [4] -8.15% | [5] -2.1% | [6] 7.7%

From PubChem BioAssay (NCI)
